# Key:
# Assay in all cases: DAPPL (digital affinity profiling via proximity ligation, sequencing); 10 mM Tris-HCl pH 7.5, 50 mM NaCl, 1 mM DTT, 4% glycerol, room temperature, 30 min; GST-TFs on glutathione beads, 16-mer random dsDNA library, 0.1% formaldehyde crosslink after washing; high values mean tight binding
# [1] = molecular target: T1, FEV (Homo sapiens, UniProt Q99581 1-238); conditions: protein: recombinant; tags: N-terminal GST; dsDNA, one strand shown
# T1 sequence: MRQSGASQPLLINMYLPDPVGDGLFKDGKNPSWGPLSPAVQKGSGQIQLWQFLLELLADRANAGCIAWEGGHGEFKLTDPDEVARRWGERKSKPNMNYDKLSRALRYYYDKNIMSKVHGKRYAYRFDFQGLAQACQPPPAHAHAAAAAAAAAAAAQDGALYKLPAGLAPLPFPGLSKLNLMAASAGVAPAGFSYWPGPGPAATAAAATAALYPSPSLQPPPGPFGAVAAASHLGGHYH
# Procedure, shortened: (§1)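 Binding signal is each hexamer's read frequency for a factor divided by its frequency in the tag-only sample. The factors were GST-fused human transcription factors from yeast, captured on glutathione beads, DNA-barcoded and pooled with that sample. Pools were incubated with 200 nmole of a random double-stranded 16-mer DNA library in Tris/NaCl/DTT/glycerol buffer at room temperature for 30 min, then washed, crosslinked with 0.1% formaldehyde, proximity-ligated with BsaI/T4 ligase (1 h, 37 °C), PCR-amplified and sequenced on an Illumina NextSeq500.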
# [2] = molecular target: ETV5 (Homo sapiens, UniProt P41161 1-510); conditions: protein: recombinant; tags: N-terminal GST; dsDNA, one strand shown
# Procedure, shortened: as §1
# [3] = molecular target: HSF1 (Homo sapiens, UniProt Q00613 1-529); conditions: protein: recombinant; tags: N-terminal GST; chain copies: 3; dsDNA, one strand shown
# Procedure, shortened: as §1
# [4] = molecular target: T2, SPIC (Homo sapiens, UniProt Q8N5J4 1-248); conditions: protein: recombinant; tags: N-terminal GST; dsDNA, one strand shown
# T2 sequence: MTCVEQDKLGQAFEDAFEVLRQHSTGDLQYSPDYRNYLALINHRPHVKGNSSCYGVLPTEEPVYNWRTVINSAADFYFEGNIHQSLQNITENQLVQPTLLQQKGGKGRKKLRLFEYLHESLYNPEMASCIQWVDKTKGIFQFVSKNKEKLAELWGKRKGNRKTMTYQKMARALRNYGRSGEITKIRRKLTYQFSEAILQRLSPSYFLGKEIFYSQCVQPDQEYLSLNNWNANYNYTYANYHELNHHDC
# Procedure, shortened: as §1
# [5] = molecular target: ELF4 (Homo sapiens, UniProt Q99607 1-663); conditions: protein: recombinant; tags: N-terminal GST; dsDNA, one strand shown
# Procedure, shortened: as §1
# [6] = molecular target: T3, ELK4 (Homo sapiens, UniProt P28324-2 1-405); conditions: protein: recombinant; tags: N-terminal GST; dsDNA, one strand shown
# T3 sequence: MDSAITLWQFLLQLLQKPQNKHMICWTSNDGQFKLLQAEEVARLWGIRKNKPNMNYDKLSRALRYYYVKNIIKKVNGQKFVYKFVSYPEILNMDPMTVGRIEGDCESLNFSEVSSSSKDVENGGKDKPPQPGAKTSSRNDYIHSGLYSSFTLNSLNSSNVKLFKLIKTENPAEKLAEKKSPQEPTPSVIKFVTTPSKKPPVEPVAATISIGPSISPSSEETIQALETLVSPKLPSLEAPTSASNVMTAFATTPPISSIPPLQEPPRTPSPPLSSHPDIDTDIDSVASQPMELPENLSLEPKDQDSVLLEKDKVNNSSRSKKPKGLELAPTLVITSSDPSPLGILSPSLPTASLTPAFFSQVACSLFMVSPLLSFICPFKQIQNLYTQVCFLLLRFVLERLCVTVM
# Procedure, shortened: as §1
# [7] = molecular target: T4, ETV2 (Homo sapiens, UniProt O00321 1-342); conditions: protein: recombinant; tags: N-terminal GST; dsDNA, one strand shown
# T4 sequence: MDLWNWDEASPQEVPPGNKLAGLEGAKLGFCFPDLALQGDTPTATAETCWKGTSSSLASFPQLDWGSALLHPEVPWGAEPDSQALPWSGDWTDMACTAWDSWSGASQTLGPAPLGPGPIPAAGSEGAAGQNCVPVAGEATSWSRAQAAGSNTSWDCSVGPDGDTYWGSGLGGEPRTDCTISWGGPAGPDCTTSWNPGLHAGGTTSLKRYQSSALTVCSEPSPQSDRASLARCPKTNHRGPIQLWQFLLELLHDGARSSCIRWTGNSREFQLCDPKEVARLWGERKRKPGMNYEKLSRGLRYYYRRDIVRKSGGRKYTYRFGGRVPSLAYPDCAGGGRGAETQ
# Procedure, shortened: as §1
# [8] = molecular target: T5, ELF3 (Homo sapiens, UniProt P78545 1-371); conditions: protein: recombinant; tags: N-terminal GST; dsDNA, one strand shown
# T5 sequence: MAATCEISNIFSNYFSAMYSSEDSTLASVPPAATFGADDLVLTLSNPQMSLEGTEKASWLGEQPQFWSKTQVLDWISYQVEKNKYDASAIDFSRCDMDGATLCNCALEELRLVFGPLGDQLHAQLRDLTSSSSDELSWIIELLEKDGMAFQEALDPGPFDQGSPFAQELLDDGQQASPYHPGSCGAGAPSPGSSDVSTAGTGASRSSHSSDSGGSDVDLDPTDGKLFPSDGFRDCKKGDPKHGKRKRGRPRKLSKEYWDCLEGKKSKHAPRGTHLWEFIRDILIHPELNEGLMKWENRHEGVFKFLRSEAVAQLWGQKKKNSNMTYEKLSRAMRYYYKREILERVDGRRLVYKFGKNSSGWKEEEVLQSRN
# Procedure, shortened: as §1
# [9] = molecular target: CRX (Homo sapiens, UniProt O43186 1-299); conditions: protein: recombinant; tags: N-terminal GST; dsDNA, one strand shown
# Procedure, shortened: as §1
# [10] = molecular target: ETV1 (Homo sapiens, UniProt P50549 1-477); conditions: protein: recombinant; tags: N-terminal GST; dsDNA, one strand shown
# Procedure, shortened: as §1
# [11] = molecular target: T6, ERF (Homo sapiens, UniProt P50548 1-548); conditions: protein: recombinant; tags: N-terminal GST; dsDNA, one strand shown
# T6 sequence: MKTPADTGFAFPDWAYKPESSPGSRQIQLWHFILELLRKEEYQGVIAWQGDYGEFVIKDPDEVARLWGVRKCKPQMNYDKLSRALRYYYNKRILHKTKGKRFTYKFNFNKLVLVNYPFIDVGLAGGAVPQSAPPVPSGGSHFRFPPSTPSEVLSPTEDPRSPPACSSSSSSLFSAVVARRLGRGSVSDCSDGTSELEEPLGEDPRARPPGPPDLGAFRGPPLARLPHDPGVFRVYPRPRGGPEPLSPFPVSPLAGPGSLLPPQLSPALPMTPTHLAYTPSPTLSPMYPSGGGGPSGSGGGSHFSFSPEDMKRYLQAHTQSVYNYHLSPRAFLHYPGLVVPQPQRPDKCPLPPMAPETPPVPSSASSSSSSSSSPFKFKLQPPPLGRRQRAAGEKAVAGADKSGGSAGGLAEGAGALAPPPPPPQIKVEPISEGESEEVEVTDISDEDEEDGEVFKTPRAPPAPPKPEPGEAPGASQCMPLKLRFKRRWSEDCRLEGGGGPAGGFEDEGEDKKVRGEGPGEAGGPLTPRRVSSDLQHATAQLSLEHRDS
# Procedure, shortened: as §1
# [12] = molecular target: T7, ETV3L (Homo sapiens, UniProt Q6ZN32 1-361); conditions: protein: recombinant; tags: N-terminal GST; dsDNA, one strand shown
# T7 sequence: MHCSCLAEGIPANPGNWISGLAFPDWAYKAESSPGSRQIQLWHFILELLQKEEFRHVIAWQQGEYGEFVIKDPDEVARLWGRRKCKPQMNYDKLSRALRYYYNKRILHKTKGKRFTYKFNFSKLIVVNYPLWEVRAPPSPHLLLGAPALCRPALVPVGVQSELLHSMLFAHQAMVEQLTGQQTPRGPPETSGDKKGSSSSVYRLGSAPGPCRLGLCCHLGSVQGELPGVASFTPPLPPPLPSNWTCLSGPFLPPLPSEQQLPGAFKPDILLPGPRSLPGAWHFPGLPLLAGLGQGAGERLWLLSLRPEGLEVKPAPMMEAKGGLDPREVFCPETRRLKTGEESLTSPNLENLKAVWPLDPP
# Procedure, shortened: as §1
# [13] = molecular target: T8, ETS2 (Homo sapiens, UniProt P15036 1-469); conditions: protein: recombinant; tags: N-terminal GST; dsDNA, one strand shown
# T8 sequence: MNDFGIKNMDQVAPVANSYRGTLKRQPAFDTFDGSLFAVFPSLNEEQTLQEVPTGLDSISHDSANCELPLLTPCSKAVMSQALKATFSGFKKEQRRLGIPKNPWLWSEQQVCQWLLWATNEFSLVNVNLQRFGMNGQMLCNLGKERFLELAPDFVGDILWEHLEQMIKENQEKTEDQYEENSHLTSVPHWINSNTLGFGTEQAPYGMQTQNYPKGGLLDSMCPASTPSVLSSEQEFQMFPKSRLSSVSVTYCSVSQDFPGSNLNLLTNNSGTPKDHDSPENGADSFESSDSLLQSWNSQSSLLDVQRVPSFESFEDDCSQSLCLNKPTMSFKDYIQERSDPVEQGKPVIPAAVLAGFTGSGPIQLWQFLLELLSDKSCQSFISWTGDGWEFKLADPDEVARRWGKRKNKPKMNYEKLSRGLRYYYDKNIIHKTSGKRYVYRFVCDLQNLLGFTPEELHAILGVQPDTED
# Procedure, shortened: as §1
# [14] = molecular target: T9, SPDEF (Homo sapiens, UniProt O95238 1-335); conditions: protein: recombinant; tags: N-terminal GST; dsDNA, one strand shown
# T9 sequence: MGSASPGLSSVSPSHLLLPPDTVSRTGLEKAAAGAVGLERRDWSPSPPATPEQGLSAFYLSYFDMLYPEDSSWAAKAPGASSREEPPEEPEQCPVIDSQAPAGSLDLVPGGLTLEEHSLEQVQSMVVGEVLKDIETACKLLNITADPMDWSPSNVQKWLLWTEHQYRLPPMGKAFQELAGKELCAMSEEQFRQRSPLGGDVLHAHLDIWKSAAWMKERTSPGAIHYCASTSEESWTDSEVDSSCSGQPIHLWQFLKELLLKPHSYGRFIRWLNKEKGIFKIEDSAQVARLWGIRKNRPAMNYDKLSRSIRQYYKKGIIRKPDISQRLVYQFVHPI
# Procedure, shortened: as §1
# [15] = molecular target: T10, ETV7 (Homo sapiens, UniProt Q9Y603 1-341); conditions: protein: recombinant; tags: N-terminal GST; dsDNA, one strand shown
# T10 sequence: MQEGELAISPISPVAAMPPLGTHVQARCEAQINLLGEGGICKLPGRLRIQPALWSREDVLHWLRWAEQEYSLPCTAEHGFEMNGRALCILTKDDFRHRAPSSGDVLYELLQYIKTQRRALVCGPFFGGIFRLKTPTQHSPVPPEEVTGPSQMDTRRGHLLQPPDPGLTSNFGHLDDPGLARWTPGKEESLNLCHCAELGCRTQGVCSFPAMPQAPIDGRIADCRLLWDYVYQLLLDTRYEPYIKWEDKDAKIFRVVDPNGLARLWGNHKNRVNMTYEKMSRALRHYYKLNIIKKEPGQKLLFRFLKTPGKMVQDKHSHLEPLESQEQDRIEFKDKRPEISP
# Procedure, shortened: as §1
# [16] = molecular target: T11, ELF5 (Homo sapiens, UniProt Q9UKW6-2 1-255); conditions: protein: recombinant; tags: N-terminal GST; dsDNA, one strand shown
# T11 sequence: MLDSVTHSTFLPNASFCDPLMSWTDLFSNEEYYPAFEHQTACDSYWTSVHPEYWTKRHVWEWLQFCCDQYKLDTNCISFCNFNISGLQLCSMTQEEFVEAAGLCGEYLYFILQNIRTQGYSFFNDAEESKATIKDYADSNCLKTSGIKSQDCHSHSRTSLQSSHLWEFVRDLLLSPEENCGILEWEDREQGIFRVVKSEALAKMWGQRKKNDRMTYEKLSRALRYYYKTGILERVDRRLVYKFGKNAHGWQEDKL
# Procedure, shortened: as §1
# [17] = molecular target: T12, ETV3 (Homo sapiens, UniProt P41162-2 1-143); conditions: protein: recombinant; tags: N-terminal GST; dsDNA, one strand shown
# T12 sequence: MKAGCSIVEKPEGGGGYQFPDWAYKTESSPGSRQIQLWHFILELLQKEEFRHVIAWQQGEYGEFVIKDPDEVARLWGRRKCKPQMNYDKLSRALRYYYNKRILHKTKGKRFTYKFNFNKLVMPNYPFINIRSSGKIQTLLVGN
# Procedure, shortened: as §1
# [18] = molecular target: ETV6 (Homo sapiens, UniProt P41212 1-452); conditions: protein: recombinant; tags: N-terminal GST; dsDNA, one strand shown
# Procedure, shortened: as §1
# CRX, sequence (O43186 whole entry): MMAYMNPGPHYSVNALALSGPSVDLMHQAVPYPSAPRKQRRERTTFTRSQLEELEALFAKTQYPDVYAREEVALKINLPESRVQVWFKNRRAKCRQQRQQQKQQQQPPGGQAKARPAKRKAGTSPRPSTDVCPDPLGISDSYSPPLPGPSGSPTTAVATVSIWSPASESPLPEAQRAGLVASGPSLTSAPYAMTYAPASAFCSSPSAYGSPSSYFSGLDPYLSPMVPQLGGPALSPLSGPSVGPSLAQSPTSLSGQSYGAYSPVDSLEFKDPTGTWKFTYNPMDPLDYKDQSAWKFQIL
# ETV1, sequence (P50549 whole entry): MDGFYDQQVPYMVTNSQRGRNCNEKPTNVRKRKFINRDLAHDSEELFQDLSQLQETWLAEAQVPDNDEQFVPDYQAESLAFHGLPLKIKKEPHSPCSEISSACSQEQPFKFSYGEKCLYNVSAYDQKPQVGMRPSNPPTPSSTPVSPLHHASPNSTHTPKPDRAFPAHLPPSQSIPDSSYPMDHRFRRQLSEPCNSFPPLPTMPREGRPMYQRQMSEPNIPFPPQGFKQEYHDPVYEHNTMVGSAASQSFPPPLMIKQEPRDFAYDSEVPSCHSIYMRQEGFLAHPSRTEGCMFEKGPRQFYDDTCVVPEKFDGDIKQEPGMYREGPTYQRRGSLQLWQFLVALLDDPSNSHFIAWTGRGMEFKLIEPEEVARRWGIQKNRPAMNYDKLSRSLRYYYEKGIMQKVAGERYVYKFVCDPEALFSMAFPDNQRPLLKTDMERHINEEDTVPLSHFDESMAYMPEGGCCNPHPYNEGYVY
# HSF1, sequence (Q00613 whole entry): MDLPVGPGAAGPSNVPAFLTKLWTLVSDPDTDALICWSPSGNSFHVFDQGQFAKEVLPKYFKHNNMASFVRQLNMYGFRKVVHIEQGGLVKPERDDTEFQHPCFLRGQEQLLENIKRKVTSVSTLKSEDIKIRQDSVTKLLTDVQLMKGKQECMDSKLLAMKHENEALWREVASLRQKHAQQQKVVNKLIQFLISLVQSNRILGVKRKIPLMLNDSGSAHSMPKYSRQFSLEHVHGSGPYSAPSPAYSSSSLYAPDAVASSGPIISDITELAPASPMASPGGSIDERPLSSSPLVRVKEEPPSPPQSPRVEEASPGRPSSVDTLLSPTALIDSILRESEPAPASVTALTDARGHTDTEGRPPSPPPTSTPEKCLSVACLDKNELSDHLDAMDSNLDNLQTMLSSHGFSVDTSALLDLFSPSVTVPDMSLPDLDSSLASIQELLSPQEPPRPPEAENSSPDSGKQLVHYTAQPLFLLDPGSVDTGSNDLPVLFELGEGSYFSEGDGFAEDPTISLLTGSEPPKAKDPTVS
# ELF4, sequence (Q99607 whole entry): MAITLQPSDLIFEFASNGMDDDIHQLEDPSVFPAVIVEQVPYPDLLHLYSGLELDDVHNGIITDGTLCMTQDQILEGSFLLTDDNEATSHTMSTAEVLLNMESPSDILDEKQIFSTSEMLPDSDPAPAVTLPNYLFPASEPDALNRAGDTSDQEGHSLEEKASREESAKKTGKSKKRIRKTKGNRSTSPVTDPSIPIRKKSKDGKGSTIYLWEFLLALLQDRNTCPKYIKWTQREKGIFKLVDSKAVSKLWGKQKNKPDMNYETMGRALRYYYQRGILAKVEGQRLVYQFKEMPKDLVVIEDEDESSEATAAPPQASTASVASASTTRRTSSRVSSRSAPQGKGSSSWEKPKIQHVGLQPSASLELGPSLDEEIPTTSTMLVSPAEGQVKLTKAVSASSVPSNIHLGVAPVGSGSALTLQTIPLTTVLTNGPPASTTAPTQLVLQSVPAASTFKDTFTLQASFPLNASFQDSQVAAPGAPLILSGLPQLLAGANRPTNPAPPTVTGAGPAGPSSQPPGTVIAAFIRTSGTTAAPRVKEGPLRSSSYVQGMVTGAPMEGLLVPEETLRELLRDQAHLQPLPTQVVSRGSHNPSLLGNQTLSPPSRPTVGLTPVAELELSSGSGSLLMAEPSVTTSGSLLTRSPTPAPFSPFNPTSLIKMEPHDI
# ETV5, sequence (P41161 whole entry): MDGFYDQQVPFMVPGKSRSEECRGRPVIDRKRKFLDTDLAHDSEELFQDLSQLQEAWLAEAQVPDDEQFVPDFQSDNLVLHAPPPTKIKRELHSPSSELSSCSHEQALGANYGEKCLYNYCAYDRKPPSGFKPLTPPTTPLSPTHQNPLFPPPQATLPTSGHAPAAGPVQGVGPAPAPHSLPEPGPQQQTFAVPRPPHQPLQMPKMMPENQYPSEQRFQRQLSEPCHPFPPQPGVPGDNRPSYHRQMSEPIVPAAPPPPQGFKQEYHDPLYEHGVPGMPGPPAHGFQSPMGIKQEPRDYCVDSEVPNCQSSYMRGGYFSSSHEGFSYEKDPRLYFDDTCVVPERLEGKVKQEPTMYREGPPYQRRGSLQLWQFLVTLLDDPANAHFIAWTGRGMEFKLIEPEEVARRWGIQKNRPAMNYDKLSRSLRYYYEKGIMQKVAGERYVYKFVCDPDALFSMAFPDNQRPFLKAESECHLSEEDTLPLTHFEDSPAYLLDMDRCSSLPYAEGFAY
# ETV6, sequence (P41212 whole entry): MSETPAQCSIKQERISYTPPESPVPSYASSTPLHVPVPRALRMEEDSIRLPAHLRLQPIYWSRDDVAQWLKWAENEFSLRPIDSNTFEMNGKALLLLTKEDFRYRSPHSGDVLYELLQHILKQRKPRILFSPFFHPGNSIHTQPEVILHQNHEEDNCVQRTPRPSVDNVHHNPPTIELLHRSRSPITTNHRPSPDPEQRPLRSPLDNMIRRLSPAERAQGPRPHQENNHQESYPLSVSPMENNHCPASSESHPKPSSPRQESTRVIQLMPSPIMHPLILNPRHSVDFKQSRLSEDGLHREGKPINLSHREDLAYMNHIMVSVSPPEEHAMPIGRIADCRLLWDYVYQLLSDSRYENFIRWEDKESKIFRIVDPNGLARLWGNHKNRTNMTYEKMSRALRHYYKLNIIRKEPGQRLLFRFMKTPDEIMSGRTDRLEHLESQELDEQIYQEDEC
sequence,measurement,setting,value
TTCTAG,binding signal,[1],"1.15 fold enrichment (6-mer frequency, TF over GST control)"
same,binding signal,[2],"1.11 fold enrichment (6-mer frequency, TF over GST control)"
same,binding signal,[3],"7.56 fold enrichment (6-mer frequency, TF over GST control)"
same,binding signal,[4],"1.29 fold enrichment (6-mer frequency, TF over GST control)"
same,binding signal,[5],"1.22 fold enrichment (6-mer frequency, TF over GST control)"
same,binding signal,[6],"1.22 fold enrichment (6-mer frequency, TF over GST control)"
same,binding signal,[7],"1.18 fold enrichment (6-mer frequency, TF over GST control)"
same,binding signal,[8],"1.42 fold enrichment (6-mer frequency, TF over GST control)"
same,binding signal,[9],"2.67 fold enrichment (6-mer frequency, TF over GST control)"
same,binding signal,[10],"1.2 fold enrichment (6-mer frequency, TF over GST control)"
same,binding signal,[11],"1.33 fold enrichment (6-mer frequency, TF over GST control)"
same,binding signal,[12],"1.3 fold enrichment (6-mer frequency, TF over GST control)"
same,binding signal,[13],"1.34 fold enrichment (6-mer frequency, TF over GST control)"
same,binding signal,[14],"1.17 fold enrichment (6-mer frequency, TF over GST control)"
same,binding signal,[15],"1.45 fold enrichment (6-mer frequency, TF over GST control)"
same,binding signal,[16],"1.2 fold enrichment (6-mer frequency, TF over GST control)"
same,binding signal,[17],"1.19 fold enrichment (6-mer frequency, TF over GST control)"
same,binding signal,[18],"1.16 fold enrichment (6-mer frequency, TF over GST control)"
